Glyco luc inh: blocks N-linked glycosylation in D54 reporter cells; D54 ERlucT glycosylation luciferase reporter, 24 h; percent of 100 nM tunicamycin response; reporter increase, % at 12.5 µM; 0.23% of 360,000 active; AID 588692;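 active means mean luciferase reporter signal, scaled so untreated is 0 and the glycosylation-blocking control 100, at or above a set limit in every replicate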;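 further: luciferase carries N-glycosylation sites so blocking glycosylation raises the light; 0% = median of neutral control wells and 100% = median of 100 nM tunicamycin wells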
TRPM1 prom inh: inhibitors of MITF-driven TRPM1 promoter in melanoma cells. inhibition, % at 12.5 µM. 0.83% of 330,000 active. SK-MEL-5 TRPM1 promoter luciferase, 24 h;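 active means mean inhibition across replicates of 60% or more, whatever share of single replicates reaches that level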
NSD2 HMT inh: NSD2 (human) methyltransferase inhibition | O96028 | NSD2 peptide methylation, AlphaScreen, 120 min | inhibition, % at 12.5 µM | 0.54% of 310,000 active | AID 743445; in the data active means inhibition above about 50%
PfHsp90 set2: inhibits growth of yeast expressing Plasmodium falciparum Hsp90 | S. cerevisiae expressing PfHsp90, BacTiter-Glo ATP, 48 h; yeast lacking PDR1 and PDR3 efflux regulators | inhibition, % at 9.4 µM | 0.32% of 310,000 active | AID 504621;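 active means every replicate shows inhibition above about 80%, whatever the replicate mean, limit read from the data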;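 further: 0% = DMSO neutral controls and 100% = 20 µM radicicol positive controls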
MITF TRPM1 HTS: increases MITF-driven TRPM1 promoter luciferase signal. SK-MEL-5 TRPM1-promoter luciferase, 24 h; % of positive control, neutral wells = 0. activation, % at 12.5 µM. AID 588334. 0.75% of 300,000 active;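 active means mean activation of at least 80% with every replicate also reaching 80%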;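 further: 0% = neutral control wells and 100% = parthenolide positive control wells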
Wnt bcat act: Wnt/beta-catenin pathway activation; 1.2% of 300,000 active; AID 743398; Wnt/beta-catenin reporter cell assay, activator, plate reader; activation, % at 9.35 µM; in the data active means activation above about 30%, passing the limit was not always enough;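 further: 0% = neutral control wells and 100% = positive control wells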
An asterisk follows results filed as active; ? = inconclusive; . = no result shown; ! = not confirmed by another sample. Only some compounds are listed: those with a hit (about 2.9% of all), similar ones and a draw of the others.

SMILES	Glyco luc inh	TRPM1 prom inh	NSD2 HMT inh	PfHsp90 set2	MITF TRPM1 HTS	Wnt bcat act
COc1ccc(-n2c(SCC(=O)NCC3CCCO3)nnc2-c2ccncc2)cc1 (stereo not given)	.	.	-5	.	.	.
CCCCCCN1C[C@@H](O)[C@H](n2cc(-c3ccc(F)cc3)nn2)C[C@@H]1c1ccccc1	0	.	.	.	.	-1
CCCCNC(=O)C1(C)CCCCN1C(=O)c1cccs1 (stereo not given)	1	.	-2	.	.	39*
Cc1ccccc1[C@H](NC1c2ccccc2C=Cc2ccccc21)P(=O)(c1ccccc1)c1ccccc1	.	.	.	.	.	-14
O=C(/C=C/Nc1ccccc1O)c1ccco1	2	-40	30	14	44	52*
Cc1cc(=O)n(Cc2ccccc2)c2ccccc12	0	0	-1	-10	0	4
Cc1ccc(-n2cc(-c3ccccc3)[nH]c2=O)cc1F	3	-110	-2	-11	113*	0
CN(C)S(=O)(=O)c1cccc(NC(=O)c2ccc3c(c2)OCCO3)c1	-1	-79	0	14	?	30
C(=N\Nc1nc2ccccc2[nH]1)/c1ccc2ncccc2c1	45*	-4	.	19	.	8
COc1ccc(S(=O)(=O)N(C)c2ccc(C(=O)Nc3cccnc3)cc2)cc1OC	-6	-14	1	23	13	0
Cn1cc(C(=O)N/N=C/c2c(O)ccc3ccccc23)ccc1=O	-8	69*	-1	-8	-69	-5
Cn1cccc1C(=O)OCC(=O)N1CCc2ccccc21	-2	-97	-2	3	100*	53*
COCCNC(=O)c1ccc2c3n(nc2c1)-c1ccc(Cl)cc1CO3	4	-81	.	1	87*	21
Cn1c(SCC(=O)c2ccccc2)nnc1-c1ccc(O)cc1	1	-17	1	-15	23	64*
Cc1cc(/C=C(\C#N)C(=O)NC2CCCCCC2)c(C)[nH]1	4	-42	0	14	51	.
CCNC1=C(Cl)C(=O)c2ccccc2C1=O	-7	74*	30	-4	-73	2
COc1cc2c3nnc(-c4ccc(F)cc4)c-3cn(Cc3ccccc3F)c2cc1OC	-17	92*	-2	1	-91	-12
CC(=O)c1c(C)[nH]c(C(=O)Nc2ccccc2N2CCOCC2)c1C	9	3	-1	-2	-6	-2
Brc1ccccc1-c1nnc(COc2cccc3cccnc23)o1	0	-7	-1	-1	7	.
N/C(=N\OC(=O)Cc1cccs1)c1cccc([N+](=O)[O-])c1	-1	-11	.	-13	20	5
N#C/C(=C\c1ccc[nH]1)C(=O)Nc1ccccc1F	-2	-17	-2	10	19	33*
O=C1Nc2ccccc2N(O)N1c1ccc(Cl)cc1	-2	11	-1	35	-8	2
Cc1ccc(CN2CCN(C3CCCC3)C(CCO)C2)s1 (stereo not given)	0	-9	23	-1	8	31*
O=c1[nH]c(=O)n([C@H]2C[C@H](O)[C@@H](CO)O2)cc1F	-2	28	.	8	-23	-21
Cc1ccc2sc(N(CCCN(C)C)C(=O)c3ccc(S(=O)(=O)N(C)Cc4ccccc4)cc3)nc2c1C	-11	78*	3	15	-77	-13
SMILES	Glyco luc inh	TRPM1 prom inh	NSD2 HMT inh	PfHsp90 set2	MITF TRPM1 HTS	Wnt bcat act
Cc1ccc2c(c1)N(CCCC(=O)NCc1ccc(F)cc1)C(=O)CO2	.	.	2	.	.	.
CC(C)(C)C1=CC(=Nc2ccccc2N)C=C(C(C)(C)C)C1=O	-1	1	39	-24	-7	-1
C#CCN1C(=O)S/C(=C/c2cc(C)n(CC)c2C)C1=O	-8	-62	-3	-4	67	.
COc1ccccc1Cc1c(C2CCCCC2)nc2ccc(Cl)cn12	-2	.	.	.	.	-1
CN(C)C(CNC(=O)CSc1nc2sc3c(c2c(=O)n1C)CCCC3)c1ccccc1 (stereo not given)	33*	-1	0	15	5	-2
Cc1nc(SCC(=O)Nc2ccc(F)cc2)c(C#N)c(C)c1CC(=O)c1ccc(Br)cc1	21	65*	.	13	-66	.
Cc1ccc(NC(=O)Cn2nnc(-c3ccccc3F)n2)cc1C	.	.	7	.	.	.
CC(C)N1C(=O)S/C(=C\c2ccc(-c3ccc(Cl)c(C(=O)O)c3)o2)C1=O	-4	-55	1	3	.	30
Cc1ccc2nc(SCC(=O)Nc3ccc4sc(C)nc4c3)c(C#N)cc2c1	33*	-1	-1	2	.	.
N#C/C(=N\Nc1cccc(F)c1)C(=N)N1CCCCCC1	-11	-83	6	15	?	13
Cc1nc(Nc2ccccc2)sc1C(=O)c1ccc(F)cc1	-7	-48	-11	0	53	10
COc1ccc(NC2CCN(C3CC(=O)N(c4ccc(F)c(Cl)c4)C3=O)CC2)cc1 (stereo not given)	1	-3	4	102*	3	0
COc1ccc(CN(CCN2CCOCC2)C(=O)c2cc(Cl)ccc2F)cc1OC	.	.	-1	.	.	.
NC(=O)N/N=C(/CCCCCC/C(=N\NC(N)=O)c1ccccc1)c1ccccc1	2	.	0	.	.	37*
CC1CCc2c(sc(NC(=O)C3CCCO3)c2C#N)C1 (stereo not given)	-2	-120	-3	.	128*	7
Cn1c(CNc2ccccc2F)nc2ccccc21	.	.	-1	.	.	.
COc1ccc2c(=O)c(-c3ccc4c(c3)OCO4)coc2c1	-19	4	.	3	-5	40*
CCOc1cc(/C=C2\CN(CC)C/C(=C\c3ccc(O)c(OCC)c3)C2=O)ccc1O	-15	93*	.	-11	-92	9
S=C(c1ccc(-c2ccccc2Cl)o1)N1CCOCC1	-1	-78	5	-1	76	.
COC(=O)CSc1nc2cc(C)ccc2cc1C#N	-3	-71	.	-11	75	80*
CCOC(=O)c1cc2[nH]c3ccccc3c2[n+](-c2ccc([N+](=O)[O-])cc2)c1N	46*	2	3	-27	-2	7
CC(=O)CSc1ccc(-c2nc3ccccc3[nH]2)cn1	-11	-2	1	22	3	0
O=C(Nc1ccc(NC(=O)C2CC2)nc1)c1cccs1	-2	-55	21	22	57	.
COc1ccc(-n2ccn3c(CCC(=O)N4CCN(c5cccc(C)c5C)CC4)nnc3c2=O)cc1	-3	-7	1	-5	9	-3
CC(C)Oc1cccc(C(=O)C2CCCN(C(=O)c3cncs3)C2)c1 (stereo not given)	3	-2	-2	-9	3	-1
O=C(CCN1CCOCC1)NNC(=S)NC(=O)c1ccccc1	2	16	-4	-8	-18	-1

Screening data: PubChem BioAssay, Broad Institute
